Screening data: PubChem BioAssay, National Center for Advancing Translational Sciences (NCATS)
Hits are enriched below; roughly 2.8% of the tested compounds scored in any of these assays.
Pol beta inh: qHTS Assay for Inhibitors of DNA Polymerase Beta; Potency, µM (doses to about 114 µM), for the others: at the highest dose activity change, negative = inhibition, usual class: inhibitors; Pol beta primer extension/strand displacement, fluorescence kinetic; P06746; AID 485314, 2010; hit rate 1.3% among 340,000; further: potency means the concentration at half of the fitted maximal effect; on the % scale 0 is the no-effect control and ±100 the full control effect
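Reaction started by 50 nM substrate onto compound-treated Pol beta (10 nM, 15 min preincubation, room temperature); plates read at 0 min and 10 min. Normalized concentration-effect data fitted by four-parameter Hill equation.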
Pol iota inh: qHTS for Inhibitors of Polymerase Iota | DNA polymerase iota (Homo sapiens), Q9UNA4 | Pol iota fluorescent replication assay, 10 min | Potency, µM (series often up to 115 µM), without a hit: at the highest dose activity, negative = inhibition, hits mostly inhibitors | hit rate 1% among 390,000; further: potency means the concentration at half of the fitted maximal effect
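Fluorescent replication assay read twice, at 0 min and 10 min after adding 50 nM (final) substrate. Enzyme (10 nM) and compounds were first incubated 15 min at room temperature; enzyme-free buffer wells were negative controls.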
Pol kappa inh-1: qHTS for Inhibitors of Polymerase Kappa. purified Pol kappa, fluorescent DNA synthesis assay, 10 min. Potency, µM (doses to about 107 µM), without a hit: top-dose activity, negative = inhibition, hits mostly inhibitors. hit rate 0.53% among 400,000. AID 588579, 2011; further: potency means the concentration at half of the fitted maximal effect; on the % scale 0 is the no-effect control and ±100 the full control effect
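Here, compound and 10 nM enzyme are combined for 15 min at room temperature; adding 50 nM substrate (final) starts DNA synthesis, tracked by fluorescence at 0 and 10 min against buffer-only wells.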
Pol eta inh-1: qHTS for Inhibitors of Polymerase Eta. DNA polymerase eta (Homo sapiens), Q9Y253. Potency, µM (series often up to 114 µM), for inactives: at the top dose activity change, negative = inhibition, most hits filed as inhibitors. AID 588591, 2011. hit rate 1.2% among 390,000. recombinant Pol eta, fluorescent DNA replication assay; further: potency means the concentration at half of the fitted maximal effect; on the % scale 0 is the no-effect control and ±100 the full control effect
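Pol eta (10 nM) was preincubated with compounds for 15 min at room temperature, after which fluorescent replication substrate (50 nM final) was added to start the reaction. Fluorescence was read kinetically at 0 and 10 min.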
WRN inhibitor: qHTS for Inhibitors of WRN Helicase; hit rate 0.46% among 360,000; Bifunctional 3'-5' exonuclease/ATP-dependent helicase WRN (Homo sapiens), Q14191; WRN helicase unwinding, fluorescent forked duplex, kinetic; Potency, µM (top dose mostly 114 µM), for the others: at the top dose activity change, negative = inhibition, actives largely listed as inhibitors; further: potency means the concentration at half of the fitted maximal effect; on the % scale 0 is the no-effect control and ±100 the full control effect; nearly all actives have a fitted effect of over 55% in size
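Kinetic red-fluorescence monitoring (525/598 nm) tracks WRN helicase activity after 100 nM fluorophore-quencher forked duplex and 2 mM ATP are added to 20 nM enzyme pretreated 15 min at room temperature with compound.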
PI5P4Ka inh: qHTS for Inhibitors of phosphatidylinositol 5-phosphate 4-kinase (PI5P4K); Phosphatidylinositol 5-phosphate 4-kinase type-2 alpha (Homo sapiens), P48426; PI5P4Kalpha enzyme, ADP-Glo luminescence, 60 min; hits give low values; max response, %; hit rate 1.2% among 330,000; active means max response of -50% or lower; inconclusive means between -30% and -50%; inactive means -30% or higher; further: value at the top dose of about 77 µM; on the % scale 0 is the no-effect control and ±100 the full control effect
Target sequence (P48426 whole entry, looked up): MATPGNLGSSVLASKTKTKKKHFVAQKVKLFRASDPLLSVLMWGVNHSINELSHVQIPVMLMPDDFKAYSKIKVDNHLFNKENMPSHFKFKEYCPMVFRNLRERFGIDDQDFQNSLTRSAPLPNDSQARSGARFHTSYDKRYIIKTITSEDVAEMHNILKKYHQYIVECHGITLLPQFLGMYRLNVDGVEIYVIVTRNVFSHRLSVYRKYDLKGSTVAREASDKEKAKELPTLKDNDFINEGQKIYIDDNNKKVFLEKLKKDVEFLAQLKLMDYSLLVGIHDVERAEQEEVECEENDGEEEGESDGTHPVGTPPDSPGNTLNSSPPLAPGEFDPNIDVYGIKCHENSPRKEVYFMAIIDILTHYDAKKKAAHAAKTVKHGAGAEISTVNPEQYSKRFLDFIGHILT
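Quantitative HTS of the MLSMR library against PI5P4Kalpha with substrate. ATP added last at 5 microM final; room temperature, 60 minutes. Remaining ATP depleted, ADP converted and read as luminescence.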
Pol kappa inh-2: qHTS for Inhibitors of Polymerase Kappa: Confirmatory Assay for Cherry-picked Compounds; Potency, µM, most hits filed as inhibitors; shares compounds with Pol eta inh-1; AID 720501, 2013; hit rate 76% among 920; purified Pol-kappa, fluorescent strand-displacement substrate; further: potency means the concentration at half of the fitted maximal effect
Pol eta inh-2: qHTS for Inhibitors of Polymerase Eta: Confirmatory Assay for Cherry-picked Compounds; hit rate 64% among 2,600; Pol eta primer extension, TAMRA/BHQ fluorescence, 10 min; shares compounds with Pol eta inh-1; Potency, µM, most hits filed as inhibitors; further: potency means the concentration at half of the fitted maximal effect
Starred values were filed as active, the others as inactive; [ ] = another dose, or the depositor's remark. Unless noted, the call rests on the fitted dose curve; in most records, active means well fitted curve in the direction sought with a large enough effect; inconclusive means small, poorly fitted or top-dose-only effect, or another doubt; inactive means no such curve, though single readings can be large; an effect the other way counts as inactive or inconclusive.

CC(C)C[C@H]1CN(CCCC[C@H]2CNC(=O)C(=O)N2Cc2ccccc2)C(=O)C(=O)N1CCc1ccc(O)cc1 was read as WRN inhibitor 0% and PI5P4Ka inh 2.
`O=C1NC(=S)SC1=C1CCCC1` gave Pol beta inh 22µM*, Pol iota inh inconclusive, Pol kappa inh-1 14µM*, Pol eta inh-1 20µM*, WRN inhibitor 45µM*, PI5P4Ka inh inconclusive and Pol eta inh-2 inconclusive.
Screening CC1=N/C(=C/c2ccco2)C(=O)O1 returned Pol beta inh 10µM*, Pol iota inh inconclusive, Pol kappa inh-1 50µM*, Pol eta inh-1 10µM*, WRN inhibitor -10%[11.6 µM], PI5P4Ka inh -4 and Pol eta inh-2 30*.
Cc1ccc(NC2=C(Cl)C(=O)OC2NC(=O)c2ccccc2)cc1 (stereo not drawn) was read as Pol beta inh -1%, Pol iota inh 14%, Pol kappa inh-1 -7%, Pol eta inh-1 6%, WRN inhibitor -1% and PI5P4Ka inh 0.
Screening O=C(Cn1c(=O)n(Cc2ccc(C(=O)NCc3ccc4c(c3)OCO4)cc2)c(=O)c2ccccc21)Nc1ccc(F)cc1F returned Pol beta inh 10µM*, Pol iota inh inconclusive, Pol kappa inh-1 -4%, Pol eta inh-1 79µM* and Pol kappa inh-2 inconclusive.
Cc1nnc(SCC2=C(C(=O)O)N3C(=O)C(NC(=O)c4cc(F)c(F)cc4Cl)C3SC2)s1 (stereo not drawn) was read as Pol beta inh inconclusive, Pol iota inh inconclusive, Pol kappa inh-1 inconclusive, Pol eta inh-1 20µM*, WRN inhibitor -6%[11.6 µM], PI5P4Ka inh 2 and Pol eta inh-2 34*.
For CC(NC(=O)/C(C#N)=C/c1ccc(Cl)c([N+](=O)[O-])c1)c1ccccc1 (stereo not drawn) the results were Pol beta inh -1%, Pol iota inh -8%, Pol kappa inh-1 -12%, Pol eta inh-1 -20%, WRN inhibitor -7% and PI5P4Ka inh -17.
`CC1=CCC(C(=O)O)C(C(=O)NC2CCCCC2)C1` (stereo not drawn) gave Pol beta inh 28µM*, Pol iota inh inconclusive, Pol kappa inh-1 -41%, Pol eta inh-1 20µM*, WRN inhibitor -10%[11.6 µM], PI5P4Ka inh 4, Pol kappa inh-2 84* and Pol eta inh-2 85*.
`CC(=O)NN1C(=O)/C(=C\c2ccc(O)cc2)SC1=S` gave Pol beta inh -5%, Pol iota inh inconclusive, Pol kappa inh-1 -2%, Pol eta inh-1 -11%, WRN inhibitor -21% and PI5P4Ka inh -14.
Screening Cc1cc(C)cc(C(N)=Nc2cccc(C#N)c2)c1 returned Pol beta inh 45%, Pol iota inh 59%, Pol kappa inh-1 2%, Pol eta inh-1 -15%, WRN inhibitor -2% and PI5P4Ka inh 0.
Screening CC(C)C1C(C#N)=C(N)SC(N)=C1C#N returned Pol beta inh 0%, Pol iota inh 2%, Pol kappa inh-1 -7%, Pol eta inh-1 -2%, WRN inhibitor -4% and PI5P4Ka inh -9.
CN(C)S(=O)(=O)c1cccc(NC(=O)COC(=O)/C=C/c2ccco2)c1 was read as Pol beta inh 32µM*, Pol iota inh -54%, Pol kappa inh-1 -38%, Pol eta inh-1 inconclusive, WRN inhibitor -22%[57.1 µM], PI5P4Ka inh inconclusive and Pol eta inh-2 inconclusive.
